Screening data deposited in PubChem by National Center for Advancing Translational Sciences (NCATS).
The list is not random: actives were taken first. Their share in the collection is about 11%.
HTT cytoprotect – cytoprotection in Huntington HTT-Q103 PC12 cell model | PC12 HTT-Q103 induced, cytoprotection, ATP luminescence, 40 h | Potency, µM (highest dose often 56.4 µM), for inactives: cytoprotection (ATP increase), actives largely listed as activators | hit rate 0.14% among 230,000; also: potency is read from the fitted curve at half-maximal effect; % of control where 0% means no effect; nearly all actives have a fitted effect of over 45% in size
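Huntington model: PC12 line, ecdysone-inducible HTTQ103 exon1–GFP, tebufenozide 100 nM. Test articles in a dose series. Endpoint luminescence from cellular ATP.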
HPGD block – HPGD (human) dehydrogenase inhibition; P15428; purified HPGD, NADH fluorescence kinetic, PGE2 substrate; Potency, µM, for inactives: at the top dose activity change, negative = inhibition, hits mostly inhibitors; hit rate 4.3% among 150,000; AID 894; active = well fitted inhibition curve with a large enough effect, not every such curve was filed as active; inconclusive = small, poorly fitted or top-dose-only effect, or another doubt; inactive = no such curve, though single readings can be large or run the other way; also: potency is read from the fitted curve at half-maximal effect; % is scaled to controls: 0 for no effect and ±100 for the full control effect
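NADH formation kinetics: reaction with 30 uM PGE2 and 1 mM NAD+ (final), 20 nM enzyme, Tris-HCl pH 8 with Tween 20, after 15 min compound preincubation at room temperature. Fluorescence change, last versus first of five reads.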
PNC inhibitor – perinucleolar compartment assembly inhibition; activity change (PNC), negative = inhibition, % at 10 µM; hit rate 3.1% among 140,000; PC3M PTB-GFP, PNC prevalence imaging, 16 h; stronger effect = lower value; AID 2417;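 active = readout at or below -70, meaning at least 70% loss of cells showing the perinucleolar compartment, a nuclear body marking cancer cells; inconclusive = readout between -30 and a set limit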;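 also: plate controls were DMSO wells for no effect and camptothecin positive control wells for full effect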
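Compounds are pinned in duplicate onto adhered PC3M cells stably expressing GFP-tagged PTB and incubated 16 h at 37 C. Cells are then fixed, nuclei stained with Hoechst, and PNC-positive cells counted.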
HTT aggregate – inhibitors of mutant huntingtin aggregate formation in PC12 cells | PC12 HttQ103-GFP aggregates, Acumen cytometry, 40 h | Potency, µM (highest dose often 46.1 µM), inactives show at the highest dose activity change, negative = inhibition, hits mostly inhibitors | hit rate 1.1% among 220,000; also: potency is read from the fitted curve at half-maximal effect; % is scaled to controls: 0 for no effect and ±100 for the full control effect; nearly all actives have a fitted effect of over 60% in size
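Aggregates are detected as GFP objects 1–25 µm with signal 6 STDEV over background in lysates of induced PC12 cells. These carry Huntingtin exon 1 with 103 glutamines fused to GFP under an ecdysone promoter; compounds titrated.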
RGS12 GoLoco inh – RGS12 GoLoco-Gai1 interaction inhibition. Potency, µM (top dose mostly 61.6 µM), inactives show top-dose activity, negative = inhibition, actives largely listed as inhibitors. P63096. Gai1:RGS12 GoLoco peptide FP, rhodamine, 10 min. AID 880. hit rate 0.44% among 230,000; active = well fitted inhibition curve with a large enough effect, not every such curve was filed as active; inactive = no such curve, though single readings can be large or run the other way; also: potency is read from the fitted curve at half-maximal effect; % is scaled to controls: 0 for no effect and ±100 for the full control effect; nearly all actives have a fitted effect of over 30% in size
ALDH1A1 inh – blocks purified human ALDH1A1 activity; Potency, µM (series often up to 75.3 µM), for inactives: top-dose activity, negative = inhibition, usual class: inhibitors; AID 1030; P00352; Purified ALDH1A1, NADH fluorescence, propionaldehyde substrate; hit rate 7.3% among 220,000; active = well fitted inhibition curve with a large enough effect, not every such curve was filed as active; inconclusive = small, poorly fitted or top-dose-only effect, or another doubt; inactive = no such curve, though single readings can be large or run the other way;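 also: potency is read from the fitted curve at half-maximal effect; plate controls were no enzyme wells and a reference inhibitor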
Target sequence (P00352 whole entry, looked up): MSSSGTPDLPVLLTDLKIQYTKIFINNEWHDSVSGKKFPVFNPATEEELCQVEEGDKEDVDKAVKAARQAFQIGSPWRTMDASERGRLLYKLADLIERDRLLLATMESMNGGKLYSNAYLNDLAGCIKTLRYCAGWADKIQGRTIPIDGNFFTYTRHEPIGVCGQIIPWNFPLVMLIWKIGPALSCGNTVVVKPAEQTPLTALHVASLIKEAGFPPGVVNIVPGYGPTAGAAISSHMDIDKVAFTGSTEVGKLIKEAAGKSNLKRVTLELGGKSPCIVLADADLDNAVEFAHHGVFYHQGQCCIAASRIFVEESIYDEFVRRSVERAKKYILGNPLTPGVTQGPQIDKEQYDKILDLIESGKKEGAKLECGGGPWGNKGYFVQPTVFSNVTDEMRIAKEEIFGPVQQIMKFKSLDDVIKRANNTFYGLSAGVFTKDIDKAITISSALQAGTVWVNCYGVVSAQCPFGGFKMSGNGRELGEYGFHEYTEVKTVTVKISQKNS
An asterisk follows results filed as active; ? = inconclusive; · = not tested or not shown; ! = a repeat was not active; [ ] = another dose, or the depositor's remark. Unless noted, calls follow the shape of the dose curve; as a rule, active = well fitted curve in the direction sought with a large enough effect; inconclusive = small, poorly fitted or top-dose-only effect, or another doubt; inactive = no such curve, though single readings can be large; an effect the other way counts as inactive or inconclusive.

SMILES	HTT cytoprotect	HPGD block	PNC inhibitor	HTT aggregate	RGS12 GoLoco inh	ALDH1A1 inh
C=C1CSc2nc(=O)c3c4c(sc3n21)CCCC4	14%	14µM*	26	1%	-2%	-15%
Cc1ccc(C(C)C)c(OCC(=O)Nc2ccc(Cl)cn2)c1	1%	-7%	-18	-3%	0%	8%
COc1ccc(NCc2nnc(SCC(=O)c3ccc(C)cc3)o2)cc1	-4%	-23%	56	15%	-9%	28µM*
O=C(NCc1ccccc1F)c1cccs1	4%[0.074 µM]	?	19	-1%	3%	10%
N/C(=N\OC(=O)CN1C(=O)c2ccccc2C1=O)c1ccc(Br)cc1	-24%	·	·	0%[9.22 µM]	-6%	7%
CCc1nnc(NC(=S)Nc2ccccc2)s1	-19%	·	·	9%	12%	?
CC(C)CC(=O)NCCCCc1ccccc1	3%[10 µM]	16µM*	?	-13%	-15%	?
Cc1ccc(C2/C(=C(\O)c3cnn(-c4ccccc4)c3C)C(=O)C(=O)N2CCN(C)C)o1 (stereo not given)	-31%	-20%	-30	-1%	-2%	2%
COc1ccc(/C=C/C(=O)Nc2sc3c(c2C(=O)NCc2cccnc2)CCCC3)cc1	5%	?	44	20%	7%	4µM*
C=CCn1c(SCC(=O)N2CCCC2)nc2scc(-c3cccs3)c2c1=O	-36%	-13%	126	-1%	8%	?
CCOC(=O)C1=C(c2ccccc2)NC(=S)NC1c1ccc(Cl)c([N+](=O)[O-])c1 (stereo not given)	·	-24%	-22	2%	15%	0.71µM*
Cc1cccc(/C=N/NC(=O)C2CCCNC2=O)c1 (stereo not given)	·	2%	-85*	-13%	2%	0%
O=C(N[C@H](C(=O)O)c1ccccc1)C1CCC(Cn2nnc3ccccc3c2=O)CC1 (stereo not given in full)	-6%[10 µM]	·	·	-10%[9.22 µM]	0%	·
C=CCN(Cc1cccc(OC)c1OC)S(=O)(=O)N(C)C	-22%	-14%	42	10%	-5%	25µM*
CC1Cc2ccccc2N1C(=O)CNc1cccc(S(=O)(=O)N2CCCC2)c1 (stereo not given)	?	·	·	6%	13%	20µM*
C=CCn1c(O)c(N=NC(=O)CNC(=O)/C=C/c2ccc(OC)cc2)c2ccccc21	18%[10 µM]	·	·	-9%[9.22 µM]	4%	?
CC1(C)CC(=O)C2=C(C1)NC(SCC(N)=O)=C(C#N)C21CCCCC1	-20%	-20%	11	0%	11%	?
O=C(NCC1CCN(S(=O)(=O)c2ccccc2)CC1)Nc1ccccc1	-16%[10 µM]	·	·	-6%[9.22 µM]	-8%	28µM*
CCOC(=O)c1cc(C)[nH]c(=S)c1C#N	-13%	-14%	40	19%	-29%	20µM*
CCCCC#CC1C=CC(OC(C)=O)C(COC(C)=O)O1 (stereo not given)	?	·	·	·	·	3.5µM*
COc1cccc(-c2nn(-c3ccccc3)cc2CN(C)C(C)c2ccncn2)c1 (stereo not given)	-2%[10 µM]	·	·	32%[9.22 µM]	7%	-5%
CC(c1ncncc1F)[C@](O)(Cn1cncn1)c1ccc(F)cc1F (stereo not given in full)	-69%	·	·	14%	0%	·
O=C(CSc1nc2[nH]ncc2c(=O)n1-c1ccccc1)N1CCCCCC1	-21%	·	·	-12%	8%	5µM*
COc1ccc(N2CCN(C(=O)c3ccccc3)CC2)c([N+](=O)[O-])c1	13%[10 µM]	·	·	9%[9.22 µM]	3%	?
Cc1ccc(/C=C/C(=O)Nc2cc(=O)n(C)c(=O)n2C)o1	21%[0.074 µM]	-11%	-12	17%	-20%	22µM*
SMILES	HTT cytoprotect	HPGD block	PNC inhibitor	HTT aggregate	RGS12 GoLoco inh	ALDH1A1 inh
CS(=O)c1nc(-c2ccc(Br)cc2)cc(-c2ccccc2)c1C#N (stereo not given)	-194%[0.074 µM]	7%	9	?	3%	13µM*
CN1Cc2sc(NC(=S)NC(=O)c3ccccc3)c(C#N)c2CC1(C)C	-11%[10 µM]	·	·	12%[9.22 µM]	52%	·
Cc1ccc(C(=O)OCC(=O)c2ccc(Cl)s2)s1	9%[10 µM]	16µM*	10	-11%	1%	?
CCn1ccnc1CN(C)Cc1cn(-c2cccc(C)c2)nc1-c1cccc(F)c1	-39%	·	·	-5%	6%	20µM*
O=C(/C=C1\NCC2c3ccccc3CCN2C1=O)c1ccccc1 (stereo not given)	-82%	-19%	15	-2%	7%	20µM*
CCC(=O)OCC(=O)[C@@]1(OC(=O)CC)[C@@H](C)C[C@@H]2[C@H]3CCC4=CC(=O)C=C[C@]4(C)[C@@]3(F)[C@@H](O)C[C@@]21C	·	-8%	·	·	4%	-1%
S=c1[nH]nc(-c2ccccc2)n1/N=C/c1cccs1	10%[10 µM]	18µM*	-2	-9%	5%	25µM*
O=C(COC(=O)Cc1cn2ccsc2n1)NCc1ccc2c(c1)OCO2	11%[10 µM]	14µM*	15	-3%	14%	?
Nc1ccc(C(=O)NCC(=O)O)cc1	3.2µM*!	-12%	·	-10%[20.6 µM]	8%	1%
O=C(Oc1cccc(OC(=O)N2CCCCC2)c1)N1CCCCC1	12%[10 µM]	·	·	0%[9.22 µM]	6%	-1%
O=C(Nc1ccccc1)NC1CCS(=O)(=O)C1 (stereo not given)	1%[1.9 µM]	-13%	4	2%	-1%	1%
Cc1onc(-c2c(F)cccc2Cl)c1C(=O)NC1C(=O)N2C1SC(C)(C)C2C(=O)O (stereo not given)	26%	·	·	-2%	17%	·
COC(=O)C1=C(N)OC2=C(C(=O)CC(C)(C)C2)C1c1cccs1 (stereo not given)	18%	22µM*	-12	-3%	-2%	-11%
O=c1cnc2cnc(OCc3ccccc3)nc2n1Cc1ccc(F)cc1	-241%	32µM*	·	·	29%	?
O=C(N1CCCCC1)N1CCN(C(=O)N(c2ccccc2)c2ccccc2)CC1	9%	-1%	-1	-13%	-8%	11µM*
NS(=O)(=O)c1ccc(CCNC(=O)/C=C/c2cccc([N+](=O)[O-])c2)cc1	19%[10 µM]	·	·	7%[9.22 µM]	9%	-3%
O=S(=O)(c1cccc(C(F)(F)F)c1)N1CCN(C(=S)NCc2ccco2)CC1	?	-8%	-109*	?	2%	-4%
